ATXN viability: reduces viability in counter-screen for ATXN expression inhibitors. S2 cells (HEK-293 line with an ATXN2-luciferase reporter) viability, CellTiter-Fluor protease fluorescence, 24 h. Potency, µM (titrated, usually from 56.7 µM), most hits filed as cytotoxic. 0.49% of 400,000 active. AID 651635; note: nearly all actives have a fitted effect of over 40% in size
TGFb SMAD3 inh: TGF-b pathway inhibition; Potency, µM (top dose mostly 46.1 µM), most hits filed as inhibitors; HepG2 CAGA-GFP TGF-b/SMAD3 reporter, GFP fluorescence, 18 h; TGF-beta stimulated, 500 pg/mL final; 1.2% of 410,000 active; AID 588855; note: nearly all actives have a fitted effect of over 65% in size
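Inhibition of TGF-beta-driven CAGA-GFP reporter expression in HEPG2 cells is measured by cellular GFP fluorescence after 18 h stimulation with 500 pg/mL recombinant TGF-beta in 1% FBS medium at 37 degrees C.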
HepG2 tox-1: kills HepG2 cells in TGF-b inhibitor counter-screen; AID 588856; 0.76% of 410,000 active; HepG2 CAGA-GFP viability, ATP luminescence, 18 h; Potency, µM (top dose mostly 46.1 µM), most hits filed as cytotoxic
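CellTiter-Glo luminescence gave cytotoxicity after 18 hours at 37 degrees C. The cells were HepG2 CAGA-GFP in 1% FBS DMEM, stimulated with 500 pg/mL TGF-beta after compound addition. %Activity was normalised to no-cell wells (complete cell-killing) and DMSO (no toxicity), and curves were fitted and classified.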
ALOX12 inh: blocks human arachidonate 12S-lipoxygenase | P18054 | purified 12hLO, xylenol orange hydroperoxide absorbance | Potency, µM (top dose mostly 108 µM), actives largely listed as inhibitors | 1.1% of 580,000 active | AID 1671190
Target sequence (P18054 whole entry, looked up): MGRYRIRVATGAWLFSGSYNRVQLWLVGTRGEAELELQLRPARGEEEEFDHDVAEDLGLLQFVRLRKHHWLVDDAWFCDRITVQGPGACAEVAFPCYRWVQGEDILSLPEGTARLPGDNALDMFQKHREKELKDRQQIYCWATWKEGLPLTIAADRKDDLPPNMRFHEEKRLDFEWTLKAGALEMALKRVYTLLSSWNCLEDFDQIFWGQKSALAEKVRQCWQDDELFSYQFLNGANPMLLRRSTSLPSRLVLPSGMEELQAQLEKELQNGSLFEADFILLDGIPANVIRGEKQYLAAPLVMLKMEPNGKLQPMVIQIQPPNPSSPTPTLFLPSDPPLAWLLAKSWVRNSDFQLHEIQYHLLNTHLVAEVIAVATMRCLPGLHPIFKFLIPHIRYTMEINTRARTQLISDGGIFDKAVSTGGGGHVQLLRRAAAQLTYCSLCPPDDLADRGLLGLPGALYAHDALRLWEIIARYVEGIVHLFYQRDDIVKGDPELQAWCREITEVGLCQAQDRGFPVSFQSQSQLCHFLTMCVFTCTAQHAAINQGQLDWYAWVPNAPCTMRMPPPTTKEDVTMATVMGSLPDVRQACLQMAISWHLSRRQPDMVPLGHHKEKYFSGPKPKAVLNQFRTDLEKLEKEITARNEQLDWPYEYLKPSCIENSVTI
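Purified human 12hLO at 150 nM in 25 mM Hepes, 0.01% Triton X-100, pH 7.0, preincubated 15 min at room temperature with compound. Reaction started with 40 uM arachidonic acid, 30 min at room temperature. Hydroperoxide measured by Fe-xylenol orange, 573/405 nm absorbance ratio.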
ATXN2 expr inh: reduces ATXN2 reporter expression in HEK-293 cells. HEK-293 ATXN2-luciferase reporter, luminescence, 24 h. Potency, µM (series often up to 57 µM), most hits filed as inhibitors. 0.72% of 360,000 active. AID 1745845; note: nearly all actives have a fitted effect of over 55% in size
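qHTS (up to 57 uM final) was run with 24 h compound exposure of reporter cells at 37 °C. Each well was multiplexed: SteadyGlo luminescence measured ATXN2-luciferase expression after a fluorogenic Gly-Phe-AFC viability readout (25 uM final).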
TGFb CAGA inh: TGF-b pathway inhibition, cherry-pick retest; shares compounds with TGFb SMAD3 inh; HepG2 CAGA-GFP TGF-b reporter, GFP fluorescence, 18 h; cells stimulated with TGF-beta, 500 pg/mL; Potency, µM (doses to about 46.1 µM), hits mostly inhibitors; 63% of 1,600 active; note: nearly all actives have a fitted effect of over 65% in size
HepG2 tox-2: toxic to HepG2 cells in TGF-b counterscreen. AID 720535. Potency, µM (titrated, usually from 46.1 µM), hits mostly inhibitors. shares compounds with TGFb SMAD3 inh. HepG2 CAGA-GFP viability, ATP luminescence, 18 h; cells stimulated with TGF-beta, 500 pg/mL. 27% of 1,600 active; note: nearly all actives have a fitted effect of over 70% in size
TGFb CCL64 inh: blocks TGF-b signaling in CCL64 reporter cells. CCL64 CAGA-GFP reporter, TGF-b stimulated, GFP fluorescence, 18 h. AID 720536. shares compounds with TGFb SMAD3 inh. Potency, µM (titrated, usually from 46.1 µM), hits mostly inhibitors. 41% of 1,600 active; note: nearly all actives have a fitted effect of over 65% in size
TGFb COP inh: TGF-b inhibition validated with COP promoter; 3% of 1,600 active; Potency, µM (highest dose often 46.1 µM), hits mostly inhibitors; shares compounds with TGFb SMAD3 inh; AID 720537; HepG2 COP-GFP TGF-b reporter, GFP fluorescence, 18 h; cells stimulated by added recombinant TGF-beta; note: nearly all actives have a fitted effect of over 70% in size
A number is an active result; i = inactive; ? = inconclusive; nt = no result shown; [ ] = dose if it differs, or a comment. Hits are enriched below; roughly 2.7% of the tested compounds scored in any of these assays. Calls come from the whole dose curve; as a rule, active = well fitted curve in the direction sought with a large enough effect; inconclusive = small, poorly fitted or top-dose-only effect, or another doubt; inactive = no such curve, though single readings can be large; an effect the other way counts as inactive or inconclusive.

SMILES	ATXN viability	TGFb SMAD3 inh	HepG2 tox-1	ALOX12 inh	ATXN2 expr inh	TGFb CAGA inh	HepG2 tox-2	TGFb CCL64 inh	TGFb COP inh
O=C1NCN(c2ccccc2)C12CCN(C(c1cccs1)c1nnnn1-c1ccc3c(c1)OCCO3)CC2 (stereo not drawn)	?	13µM	i	?	i	?	i	10µM	i
COc1ccccc1CNC(=O)CN1CCCC1=O	nt	nt	nt	i	nt	nt	nt	nt	nt
O=C(CCN1CC2CCC(CC2)C1)c1cccs1	?	13µM	i	i	i	2.6µM	21µM	2.9µM	?
Cc1nn(-c2ncnc3nc[nH]c23)c2c1C(c1ccc(F)c(F)c1)SCC(=O)N2 (stereo not drawn)	nt	nt	nt	i	nt	nt	nt	nt	nt
CCC(=O)C(CCN(C)C)(c1ccccc1)c1ccccc1	i	nt	nt	nt	i	nt	nt	nt	nt
O=c1[nH]c2ccccc2n1C1CCN(C(c2cccc3ccccc23)c2nnnn2Cc2ccccc2)CC1 (stereo not drawn)	?	16µM	i	i	?	6.5µM	i	?	i
O=C1Nc2ccccc2CC12CN(Cc1ccncc1)C2	nt	nt	nt	i[12.5 µM]	nt	nt	nt	nt	nt
Cc1nn(-c2nccs2)c2c1C(=O)CC(C)(C)C2Br (stereo not drawn)	i	11µM	i	i	?	13µM	?	?	i
CCCCC[C@H]1CCCCC[C@@H](O)C[C@@H](O)[C@@H](O)/C=C/C(=O)O1	i	nt	nt	i	i	nt	nt	nt	nt
COc1ccc(-n2nnnc2C(c2ccccc2)N2CCC(n3c(=O)[nH]c4ccccc43)CC2)cc1 (stereo not drawn)	?	8.9µM	i	?	?	?	?	?	i
CC(=O)OCC12CC(OC(=O)CC(C)C)C(C)=CC1OC1C(O)C(OC(C)=O)C2(C)C12CO2 (stereo not drawn)	?	i	i	i	i	0.01µM	nt	0.0052µM	i
CC(=O)O[C@@H]1[C@@H](O)C2OC3C=C(C)C(=O)[C@@H](O)[C@]3(CO)C1(C)C21CO1 (stereo partly drawn)	nt	nt	nt	i	nt	nt	nt	nt	nt
Cn1cc(CN2CCN(C(=O)Cc3ccsc3)CC2)ccc1=O	nt	nt	nt	i	nt	nt	nt	nt	nt
O=C1NC2C(O)C(O)C(O)C(O)C2c2cc3c(c(O)c21)OCO3 (stereo not drawn)	?	0.13µM	i	i	i	0.065µM	?	0.18µM	i
COc1ccc(C[C@H]2NC[C@H](O)[C@H]2OC(C)=O)cc1	?	0.22µM	i	i	0.1µM	0.073µM	0.65µM	0.1µM	i
COc1ccc(C(c2nnnn2-c2c(C)cccc2C)N2CCC(n3c(=O)[nH]c4ccccc43)CC2)cc1 (stereo not drawn)	?	?	i	i	?	nt	nt	nt	nt
O=C1NC2C(=CC(O)C(O)C2O)c2cc3c(c(O)c21)OCO3 (stereo not drawn)	?	i	i	i	?	0.018µM	0.46µM	0.073µM	i
C[C@H]1CCC/C=C/[C@@H]2C[C@H](O)C[C@H]2[C@@H](O)/C=C/C(=O)O1	?	i	i	i	?	0.058µM	0.13µM	?	i
O=c1[nH]c2ccccc2n1C1CCN(C(c2ccccc2OC(F)(F)F)c2nnnn2-c2ccc3c(c2)OCCO3)CC1 (stereo not drawn)	nt	8.9µM	i	i	13µM	?	?	8.2µM	i
Cc1cccc(C)c1-n1nnnc1C(c1cc2ccccc2o1)N1CCC(n2c(=O)[nH]c3ccccc32)CC1 (stereo not drawn)	?	7.1µM	i	i	5.6µM	5.8µM	?	5.8µM	i
Nc1c2c(nc3sc4c(c13)CCCCC4)CCCC2	?	20µM	i	i	i	15µM	?	?	i
CCCCCCOc1ccc(CN2CCN(C)CC2)cc1	i	i	i	i	?	nt	nt	nt	nt
CC[C@H]1CN2CC[C@H]1C[C@@H]2CNC(=O)Nc1cccc(C(F)(F)F)c1	nt	nt	nt	i	nt	nt	nt	nt	nt
COC1CN(c2cccc(F)c2)C12CCNCC2 (stereo not drawn)	nt	nt	nt	i	nt	nt	nt	nt	nt
CC(C)C12CN3CN(C1)CC(C(C)C)(C3)C2=O	nt	nt	nt	i	nt	nt	nt	nt	nt
SMILES	ATXN viability	TGFb SMAD3 inh	HepG2 tox-1	ALOX12 inh	ATXN2 expr inh	TGFb CAGA inh	HepG2 tox-2	TGFb CCL64 inh	TGFb COP inh
O=c1c2ccccc2nc(/C=C/c2ccc([N+](=O)[O-])o2)n1-c1ccc(O)cc1	10µM	2.8µM	i	i	13µM	?	5.8µM	2.3µM	i
COc1ccc2c(c1)c(C(=O)OCC(=O)N(C)C)c(C)n2C1CC1	nt	nt	nt	i	nt	nt	nt	nt	nt
BrCC1C[n+]2c(SCc3ccccc3)nc3sc4c(c3c2O1)CCCC4 (stereo not drawn)	i	i	i	?	i	nt	nt	nt	nt
Cc1c(CC(=O)N2CCN(Cc3ccccc3)CC2)c(=O)oc2cc(O)ccc12	nt	nt	nt	i	nt	nt	nt	nt	nt
COc1ccc(-c2c(C(F)(F)F)oc3cc(OC(=O)N(C)C)ccc3c2=O)cc1	nt	nt	nt	i	nt	nt	nt	nt	nt
O=c1[nH]c2ccccc2n1C1CCN(C(c2cccs2)c2nnnn2-c2ccc3c(c2)OCCO3)CC1 (stereo not drawn)	?	11µM	i	i	?	i	i	?	i
CC(C)Cn1cc(C(=O)NCC2CCCN2C)c2ccccc21 (stereo not drawn)	nt	nt	nt	i	nt	nt	nt	nt	nt
C=C(C)[C@@]12OC3(c4ccccc4)O[C@@H]1C1[C@@H]4O[C@]4(CO)[C@@H](O)[C@]4(O)C(=O)C(C)=C[C@H]4[C@@]1(O3)[C@H](C)[C@H]2OC(=O)/C=C/C=C/c1ccccc1 (stereo partly drawn)	?	i	i	nt	i	?	?	?	i
CCCS(=O)(=O)NC[C@H]1C[C@@H]2CCN1C[C@@H]2c1cc(-c2ccc(F)cc2)nn1C	nt	nt	nt	i	nt	nt	nt	nt	nt
Cc1c(C=O)c2ccccc2n1Cc1ccc(F)cc1	i	5.6µM	i	i	i	1.3µM	1.6µM	i	i
Nc1nc(F)nc2c1ncn2[C@@H]1O[C@H](CO)[C@@H](O)[C@H]1O	3.2µM	0.79µM	i	i	2.5µM	0.58µM	0.46µM	1.2µM	i
